Data: the supplement of paper PMC3334620
Whole data set: some 33,000 sequences, median “E-score (-0.5 to 0.5)” near -0.032, cut for the highest 2% near 0.36. Shown is part of a subset that was picked to be rich in the highest values.

biological target: T1, Sko1 (UniProt Q02100); assay: PBM E-score (8-mer binding enrichment) (E-score (-0.5 to 0.5)); higher = stronger / more preferred TF binding; conditions: protein concentration: 200 nM; construct: GST-full length
T1 sequence: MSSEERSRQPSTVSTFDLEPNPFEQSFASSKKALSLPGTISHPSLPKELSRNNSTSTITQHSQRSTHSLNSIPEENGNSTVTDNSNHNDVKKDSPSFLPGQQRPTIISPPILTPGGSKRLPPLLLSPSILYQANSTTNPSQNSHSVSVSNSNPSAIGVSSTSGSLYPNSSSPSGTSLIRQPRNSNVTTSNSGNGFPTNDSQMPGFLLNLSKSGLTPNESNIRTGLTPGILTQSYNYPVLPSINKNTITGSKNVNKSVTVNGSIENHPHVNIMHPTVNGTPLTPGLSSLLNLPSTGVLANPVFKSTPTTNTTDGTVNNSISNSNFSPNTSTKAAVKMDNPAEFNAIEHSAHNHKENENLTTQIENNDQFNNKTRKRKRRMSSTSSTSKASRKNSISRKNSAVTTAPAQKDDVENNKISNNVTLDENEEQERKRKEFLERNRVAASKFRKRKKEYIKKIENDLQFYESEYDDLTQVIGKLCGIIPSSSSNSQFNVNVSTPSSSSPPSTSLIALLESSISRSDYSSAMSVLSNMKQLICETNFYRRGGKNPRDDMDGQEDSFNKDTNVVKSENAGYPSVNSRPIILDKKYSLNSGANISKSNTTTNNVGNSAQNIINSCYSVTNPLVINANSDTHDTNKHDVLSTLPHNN
Method: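 Universal 'all 10-mer' protein binding microarrays (Agilent AMADID 015681) probed with GST-tagged S. cerevisiae TFs (full-length or DBD) made by in vitro transcription/translation (PURExpress), about 100-200 nM. Bound TF was detected with fluorescent anti-GST. Each ungapped 8-mer (which stands for itself and its reverse complement) is scored by the PBM enrichment score (E-score), a modified Wilcoxon-Mann-Whitney statistic from -0.5 to +0.5, computed with the Universal PBM Analysis Suite. Scale: above 0.35 generally sequence-specific binding.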

Row | Sequence | PBM E-score
1 | TACGTCGA | 0.422
2 | TTGTGAAA | 0.119
3 | GCGATGAC | 0.374
4 | AACGTAAA | 0.425
5 | GGCGTAAC | 0.0903
6 | AAGTTTGC | 0.0635
7 | TACGCGCA | 0.209
8 | CCGTGACA | -0.14
9 | ACGGTCGG | -0.28
10 | ATGACCCG | -0.254
11 | CACGCTTA | 0.116
12 | CTGGGCTA | -0.317
13 | ATGTATGG | 0.0987
14 | GTGACAAA | 0.167
15 | CGGACGTC | 0.292
16 | TTACGCAA | 0.466
17 | GAACACAC | -0.0651
18 | CAATAGTC | -0.085
19 | GTACGTTA | 0.395
20 | AAAACGTA | 0.449
21 | CCGCGTAA | 0.318
22 | TATCATCA | 0.272
23 | TCCCGTAA | 0.11
24 | AAGTGTCT | -0.135
25 | CTCTGCAA | -0.0293

Row | Sequence | PBM E-score
26 | GACAATCA | 0.00255
27 | ACGCAATG | 0.399
28 | CGGTTAAC | 0.0142
29 | GGTCTGGA | -0.25
30 | CGCTAGCG | -0.26
31 | CCGTCACG | 0.152
32 | ATTCAAGA | 0.0257
33 | CCCCACGG | -0.22
34 | CATCCTAA | 0.173
35 | ACACGAGT | -0.0245
36 | CTTTCGTA | 0.339
37 | GGCCTCAC | -0.0829
38 | GTGATGAA | 0.111
39 | GTCTGCCA | -0.00797
40 | GCGTAAAC | 0.281
41 | GGTCACCA | -0.28
42 | GCCGTCAC | 0.166
43 | ACTACGAC | 0.181
44 | CACGTTAG | 0.2
45 | AAGGGAGG | -0.244
46 | ATAGAAAG | -0.115
47 | GAGAGCCA | -0.118
48 | ACCGTGCG | 0.0174
49 | CCGTAGCG | -0.239
50 | AATTACGA | 0.411

Row | Sequence | PBM E-score
51 | CGTAACGA | 0.366
52 | ATGGCGTC | 0.392
53 | GAGTCATA | 0.122
54 | GGGTCAGA | -0.219
55 | ACTTCGGC | -0.00736
56 | CACGTTAC | 0.305
57 | GTACGTAC | 0.44
58 | CACGTATG | 0.426
59 | CACACGGC | -0.0173
60 | CATCATCG | 0.347
61 | GGCCCCTA | -0.188
62 | ACATAGGG | -0.181
63 | CTGGGTTC | -0.145
64 | TCTCGTCA | 0.365
65 | AACGTTAA | 0.243
66 | CGGTCATA | 0.0986
67 | ACGTAGCA | 0.412
68 | ATAGTTAC | 0.212
69 | CGTTCGAG | 0.189
70 | CATCGTCG | -0.16
71 | GGACGTAC | 0.275
72 | AAATTACT | 0.196
73 | GTAATTAC | 0.367
74 | GGATTCAC | -0.215
75 | CCGTAAGG | -0.15

Row | Sequence | PBM E-score
76 | CGCGACGA | 0.125
77 | CCCGTAAC | -0.105
78 | AGTCACTA | 0.0867
79 | ATAATACG | 0.376
80 | TCGTCAAA | 0.281
81 | AGGTGACA | 0.118
82 | CGGCCTAG | -0.324
83 | TAATGACA | 0.364
84 | CAGGGAAG | -0.212
85 | GCCTACAA | -0.169
86 | AACACGTG | 0.395
87 | ACGTCAGT | 0.469
88 | TCGTAAGA | 0.199
89 | CTTCTACC | -0.3
90 | CCGTACGA | 0.0901
91 | AATGCCCT | -0.205
92 | AGACAGCC | -0.219
93 | CGTAAACA | 0.374
94 | AATTGGGT | 0.12
95 | AGGCACTA | -0.0926
96 | AGTATGAC | 0.376
97 | CACGTAGC | 0.364
98 | ACGTAAGG | 0.464
99 | AAACGCAA | 0.335
100 | AAATCATA | 0.204

Row | Sequence | PBM E-score
101 | ACGCACAT | 0.387
102 | CTCGTAGC | -0.0204
103 | CGCTGTCC | -0.0275
104 | TGACGCCA | 0.453
105 | CCGTATGC | -0.0726
106 | AAACAGCC | -0.17
107 | CACGATGG | -0.0649
108 | TATACGAA | 0.301
109 | AACGTTAG | 0.176
110 | GTTTTGTA | 0.262
111 | TCACGTAA | 0.472
112 | ACGCAGCC | 0.0962
113 | GTGGCGTA | 0.325
114 | ATGTCCAC | 0.116
115 | AGTACGGA | -0.0994
116 | AGGCGTCA | 0.256
117 | AGTAATTC | 0.169
118 | ATGCAGGC | -0.024
119 | AGGTGATG | 0.087
120 | ATCGTCAA | 0.287
121 | ACCGACGG | -0.181
122 | ATGACGGC | 0.285
123 | AGCGTATG | -0.0197
124 | ATCGCGTA | 0.326
125 | ACTGCCTG | -0.0718

Row | Sequence | PBM E-score
126 | ATCCGTAA | 0.0757
127 | ATGATCTG | 0.151
128 | AAGTTCTC | -0.203
129 | AACGTATG | 0.431
130 | CCTCACCC | -0.148
131 | AAGCAAGA | 0.0771
132 | GATGACCA | 0.0721
133 | CAATATTA | 0.264
134 | TCTACTAA | 0.0947
135 | GTGATGCA | 0.249
136 | GACACGCA | 0.284
137 | GAAGGTAA | 0.0069
138 | ATGTGACG | 0.44
139 | ATGATTCC | 0.169
140 | ATCACTCC | -0.0415
141 | CATGCCAG | -0.191
142 | ATACGTCC | 0.369
143 | ATTTTACC | 0.252
144 | CGAGCACA | -0.00253
145 | ATTACGCG | 0.431
146 | AACGTACG | 0.398
147 | AAACGTGG | 0.213
148 | GATTGGTA | -0.054
149 | CGTTAATC | 0.168
150 | AGCGTAGA | -0.0243

Row | Sequence | PBM E-score
151 | ATTGACGC | 0.319
152 | ATCCACTA | -0.0731
153 | CCACGTAC | 0.374
154 | ACGTCGAT | 0.432
155 | AACTTACA | 0.0844
156 | CAGTATGC | -0.0805
157 | GAGTAGCA | 0.0153
158 | AACCGTAA | 0.0957
159 | CTTCGCGC | 0.217
160 | ACGTTAGA | 0.265
161 | CGTACTCC | 0.201
162 | TAAACGGA | -0.0437
163 | ATGGGCAA | -0.138
164 | CTCTAGGA | -0.335
165 | ACGATGAC | 0.336
166 | AAGGTAAG | -0.00253
167 | ACATGGTA | 0.00395
168 | GGTGATGA | 0.18
169 | ACGTACAC | 0.444
170 | GACACGGA | -0.224
171 | AGACGGAA | -0.136
172 | AGTGACGG | 0.146
